The record followed here is ChEMBL document CHEMBL1201862, “PubChem BioAssay data set” (2004).

Molecules are shown by their SMILES. About 2,100 (0.53%) of roughly 400,000 compounds were called active. Roughly 14% stayed inconclusive and do not appear here. No rule for the calls is given here. Only a selection was taken, and actives are over-represented in it overall.

Chain of Ataxin-2 (Homo sapiens) (Q99700 whole entry): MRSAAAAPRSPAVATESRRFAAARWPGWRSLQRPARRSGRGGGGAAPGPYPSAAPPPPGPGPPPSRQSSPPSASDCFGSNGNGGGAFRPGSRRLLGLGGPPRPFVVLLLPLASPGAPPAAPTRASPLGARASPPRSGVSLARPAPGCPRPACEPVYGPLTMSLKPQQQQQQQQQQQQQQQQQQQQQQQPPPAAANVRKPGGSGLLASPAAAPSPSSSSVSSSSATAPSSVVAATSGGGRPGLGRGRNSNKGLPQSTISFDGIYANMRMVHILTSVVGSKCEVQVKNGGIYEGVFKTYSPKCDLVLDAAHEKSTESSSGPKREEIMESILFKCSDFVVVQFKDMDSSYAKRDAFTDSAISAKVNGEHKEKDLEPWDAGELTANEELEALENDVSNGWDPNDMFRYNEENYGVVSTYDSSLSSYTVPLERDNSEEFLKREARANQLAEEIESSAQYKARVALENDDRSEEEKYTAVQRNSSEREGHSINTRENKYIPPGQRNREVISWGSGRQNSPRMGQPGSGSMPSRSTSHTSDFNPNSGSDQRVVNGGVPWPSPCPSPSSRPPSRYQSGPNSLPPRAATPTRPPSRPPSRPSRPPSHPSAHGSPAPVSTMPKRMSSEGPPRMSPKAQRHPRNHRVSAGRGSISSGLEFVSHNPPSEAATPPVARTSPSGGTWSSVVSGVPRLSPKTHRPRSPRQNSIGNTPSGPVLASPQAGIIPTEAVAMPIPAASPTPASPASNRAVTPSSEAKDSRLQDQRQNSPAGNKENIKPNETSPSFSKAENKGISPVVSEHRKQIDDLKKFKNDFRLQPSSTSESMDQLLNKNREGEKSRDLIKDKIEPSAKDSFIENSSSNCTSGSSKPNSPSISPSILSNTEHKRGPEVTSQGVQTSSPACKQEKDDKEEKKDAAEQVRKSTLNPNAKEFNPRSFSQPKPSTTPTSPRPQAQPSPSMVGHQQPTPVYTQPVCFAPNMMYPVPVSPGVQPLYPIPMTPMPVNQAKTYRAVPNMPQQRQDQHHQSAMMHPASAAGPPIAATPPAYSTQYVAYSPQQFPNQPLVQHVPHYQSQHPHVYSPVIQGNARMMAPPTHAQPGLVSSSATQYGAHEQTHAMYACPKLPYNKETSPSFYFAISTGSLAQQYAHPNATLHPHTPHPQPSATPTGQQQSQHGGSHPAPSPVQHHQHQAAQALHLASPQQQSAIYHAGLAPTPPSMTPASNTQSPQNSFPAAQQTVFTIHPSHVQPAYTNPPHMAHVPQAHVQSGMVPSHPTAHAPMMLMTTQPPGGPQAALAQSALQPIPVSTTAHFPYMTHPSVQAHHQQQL

This test concerns the target Ataxin-2 (Homo sapiens) (UniProt Q99700). The test is described as follows: qHTS for Inhibitors of ATXN expression. It is filed as functional.
As for `Cc1ccc(Cl)cc1NC(=O)c1ccccn1`, the Potency entry was “inactive”. Turning to `CCN(CC)CC(C)CNC(=O)c1cc(-c2ccc(Br)s2)nc2ccccc12` (stereo not drawn), the Potency was 14.1 µM (active). The entry for `COc1ccc(-n2cc(-c3ccccc3)c3c(NN4CCOCC4)ncnc32)cc1` is “inactive”.

Turning to `O=c1cc(-c2ccccc2)oc2ccc(O)cc12`, the Potency entry is “inactive”. The entry for `COc1ccc(C2Nc3cc(OC)ccc3-n3cccc32)cc1` (stereo not drawn) is “inactive”. The result for `O=C(COC(=O)c1cccnc1O)Nc1ccc(N2CCCCC2)cc1` reads “inactive”; that for `COc1cc(/C=C2\CCC/C(=C\c3ccc(O)c(OC)c3)C2=O)ccc1O`, 35.5 µM (active); that for `O=C(c1ccccc1)c1ccsc1C(=O)c1ccccc1`, “inactive”.

Consider `CCCCN(C)C1=CC2=CC(=C(C#N)C#N)CCC2CC1` (stereo not drawn), for which the Potency entry is “inactive”. The entry for `CCN1C(=O)c2cccc3c(S(=O)(=O)N(C)C)ccc1c23` is “inactive”; for `CN=c1sc2c(n1C)C(=O)c1ccccc1C2=O` it is 39.8 µM (active); for `COc1ccc(-c2c(C#N)c(N)nc3c2CCC3)cc1` it is “inactive”. The figure for `O=[N+]([O-])c1cc(C(F)(F)F)cc([N+](=O)[O-])c1NCCN=C(S)Nc1ccc(Cl)c(Cl)c1` is 39.8 µM (active); for `O=C(/C=C/Nc1ccccc1Oc1ccccc1)c1ccco1` it is “inactive”. The figure for `CS(=O)(=O)N(Cc1ccccc1)c1ccc(C(=O)Nc2cccc(Cl)c2)cc1` is 17.8 µM (active); for `Cc1ccc([N+](=O)[O-])cc1N/C=C1\CCCCC1=O` it is “inactive”. In the case of `CN(C)CCCN1c2ccc3ccccc3c2Sc2cccc(Cl)c21`, the Potency was 37.7 µM (active). Turning to `CCC(=O)NC(c1ccc(OC)c(OC)c1)c1cc(Cl)c2cccnc2c1O` (stereo not drawn), the Potency entry is “inactive”. Consider `Cc1ccc(S(=O)(=O)Nc2ccccc2/C=N/c2nc3ccccc3n2C(C)C)cc1`, for which the Potency entry was “inactive”. The result for `Cc1nc(N2N=C(c3ccc(Cl)cc3)CC2c2ccco2)sc1C(=O)N(C)C` (stereo not drawn) reads “inactive”. With `CC(C)(C)c1ccc(CN2N=Nc3ccccc3S2(=O)=O)cc1`, the Potency was 39.8 µM (active). In the case of `COC(=O)[C@@H]1CCCN1C(=O)c1cnn(-c2ncc3c(n2)-c2ccccc2CCC3)c1C1CC1`, the Potency entry is “inactive”. The result for `O=C(C1CCN(c2ncnc3c2nc2n3CCCCC2)CC1)N1CCN(c2ccc(F)cc2)CC1` reads 22.4 µM (active); that for `Cc1nc(C)c(C(=O)N2CCCC(C(=O)c3ccc4ccccc4c3)C2)s1` (stereo not drawn), 28.2 µM (active). The result for `COc1ccccc1NS(=O)(=O)c1ccc(C)c(NC(=O)c2c(C)noc2C)c1` reads “inactive”; that for `CC1=CC(=C(C#N)c2nc3ccccc3s2)C=C(C)N1CC1CCCO1` (stereo not drawn), “inactive”; that for `Cc1nc(-c2ccc(S(=O)(=O)Nc3cccc(S(N)(=O)=O)c3)s2)cs1`, “inactive”. The result for `Cc1cc(C)c2c(CC(=O)O)c(C)[nH]c2c1` reads “inactive”.

For the compound `Cc1ccc2[nH]c(/C(C#N)=C/c3ccc(-c4ccccc4C(=O)O)o3)nc2c1`, the Potency result is “inactive”. The entry for `CCc1sc(NC(=O)CN2CCC(C(N)=O)CC2)nc1-c1ccccc1` is “inactive”. The result for `Cc1ccc(-n2cc(CNCCCn3cccn3)c(-c3cccc(C)c3)n2)cc1` reads 20 µM (active); that for `COc1ccc(CN2COc3ccc4c(-c5ccccc5)cc(=O)oc4c3C2)cc1OC`, “inactive”. The result for `COc1ccc(NC(=O)CCC(=O)NCc2ccco2)c([N+](=O)[O-])c1` reads “inactive”; that for `Cc1cc(S(=O)(=O)c2ccc([N+](=O)[O-])cn2)ccc1Br`, 29.9 µM (active).

In the case of `CC(C)(C)c1ccc(-n2nc(C#N)c(Cl)cc2=O)cc1`, the Potency is 15.8 µM (active). The entry for `CCCOc1ccc(N2CC(C(=O)NCCc3ccc(OC)c(OC)c3)CC2=O)cc1` (stereo not drawn) is “inactive”. With `Cc1ccc(-c2ocnc2C(=O)Nc2nc(C)cs2)cc1`, the Potency result is “inactive”. Regarding `O=C1OCCN1C(=O)[C@H]1[C@H](c2ccc(Cl)cc2)C(c2ccccc2)=NN1c1ccc(Br)cc1`, the Potency entry was “inactive”. The entry for `O=C1N=C(N2CCN(c3ccccc3)CC2)S/C1=C/c1ccco1` is “inactive”; for `COc1ccc(C(=O)O/N=C(\N)Cc2ccc(Cl)c(Cl)c2)cc1OC` it is 28.2 µM (active). The result for `COc1cccc2c1C(=O)c1c(O)c3c(c(O)c1C2=O)C[C@](O)(C(=O)CO)C[C@H]3O[C@@H]1C[C@H](N)[C@H](O)[C@H](C)O1` reads 0.794 µM (active); that for `COCc1cc(C)nc2sc(C(=O)Nc3ccccc3C)c(N)c12`, “inactive”.

For `Cc1nonc1CC(=O)N1CCCC(C(=O)c2ccc(Cl)cc2)C1` (stereo not drawn), the Potency entry is “inactive”. The entry for `COCCn1c(SCC(=O)NC2CCCCC2)nnc1-c1ccncc1` is “inactive”; for `CCOC(=O)c1cc2c(=O)n3ccccc3nc2n(Cc2ccco2)/c1=N\C(=O)c1cccc(C)c1` it is “inactive”. The entry for `CCC(C)c1ccc(S(=O)(=O)N2CCN(C(C)CC(=O)O)CC2)cc1` (stereo not drawn) is “inactive”; for `CCOC(=O)c1c(N=C(S)Nc2ccccc2)sc2c1CCN(CC)C2` it is “inactive”; for `Cc1ccccc1Nc1c(-c2ccc(N3CCOCC3)cc2)nc2cccc(C)n12` it is 22.4 µM (active). As for `OC(CNc1ccccc1)Cn1ccc2ccccc21` (stereo not drawn), the Potency entry is “inactive”. The result for `COc1cccc(CN=C(S)Nc2cc(C)ccc2C)c1` reads “inactive”; that for `COc1cccc(Cn2cccc(NC(=O)Nc3ccccc3C)c2=O)c1`, “inactive”. The figure for `COc1ccc(CCNc2ncnc3c2cnn3-c2cc(Cl)ccc2C)cc1` is 22.4 µM (active).

As for `NC(Cc1ccc([N+](=O)[O-])cc1)=NOC(=O)c1cccc(Br)c1`, the Potency result is “inactive”.

For the compound `Cc1ccc(-c2nnc(Nc3ccc4c(c3)OCO4)c3ccccc23)cc1S(=O)(=O)NC(C)C`, the Potency result was “inactive”.

Consider `CC(C)(C)OC(=O)[C@H](Cc1ccccc1)NC(=O)c1[nH]cnc1C(=O)Nc1ccc(Cl)cc1`, for which the Potency is 39.8 µM (active). The entry for `NC(=O)c1ccc(NC(=O)c2cc(S(=O)(=O)N3CCCCC3)ccc2N2CCOCC2)cc1` is “inactive”. For the compound `COc1cccc(C=O)c1OCCCOc1cccc2cccnc12`, the Potency is 39.8 µM (active). The result for `O=C(Nc1ccccc1)NN(C(=O)CCl)c1ccccc1` reads 22.4 µM (active); that for `CCOc1ccc(N2C(=O)/C(=C\NNc3nnc(C)c(O)n3)c3ccccc3C2=O)cc1`, “inactive”. The result for `Cc1nnc(NC(=O)CSc2cn(CCNC(=O)c3ccccc3)c3ccccc23)s1` reads “inactive”; that for `COc1ccc(C(=O)c2sc(Nc3ccccc3)nc2C)cc1`, “inactive”; that for `Cc1ccc(C2=CC(c3ccc(C)cc3)n3ncnc3N2)cc1` (stereo not drawn), “inactive”. Turning to `Cc1cc(=O)oc2c3c4c(cc12)OCCN4CCC3`, the Potency entry is “inactive”.

As to `Cc1cc(/C=C2\C(=N)N3N=C(c4ccco4)SC3=NC2=O)c(C)n1Cc1ccccc1`, the Potency entry is “inactive”. The entry for `CC(=O)Nc1sc(C)c(C)c1C(=O)OCC(=O)NCc1ccc(Cl)cc1` is “inactive”. Regarding `COc1ccc(CNC2=NC(=O)CC(C(=O)Nc3ccc([N+](=O)[O-])cc3C)S2)cc1` (stereo not drawn), the Potency entry is “inactive”. In the case of `CCN(CC)CCn1c(-c2ccccc2)cs/c1=N\c1ccccc1`, the Potency is 15.8 µM (active). As to `Oc1ccc(CN2CCc3ccccc3C2)c2cccnc12`, the Potency was 7.94 µM (active).

Regarding `O=C1OCCN1C(=O)[C@H]1[C@H](c2ccccc2)C(c2ccc(F)cc2)=NN1c1ccc(Br)cc1`, the Potency entry was “inactive”.

Take `CCOC(=O)c1c(CC(C)C)csc1N`: the Potency entry was “inactive”. The result for `CCC(=O)N(CC)C1=C(O)C(=O)c2ccccc2C1=O` reads “inactive”; that for `COc1cccc(/C=C2\SC(=S)N(CC(=O)N(C)C3CCS(=O)(=O)C3)C2=O)c1` (stereo not drawn), 35.5 µM (active); that for `Cn1c2ccccc2c(=O)c2ccc(F)cc21`, “inactive”.

Consider `Cc1ccc(Nc2nc(Cl)c(C=O)s2)cc1Cl`, for which the Potency entry was “inactive”. The figure for `CC(NCC(O)COCCC12CC3CC(CC(C3)C1)C2)c1ccccc1` (stereo not drawn) is 39.8 µM (active); for `C=CC[C@@H](CC(=O)N[C@@H](CO)Cc1ccccc1)C(=O)N[C@H](COC(=O)[C@@H](CC=C)CC(=O)OC(C)(C)C)Cc1c[nH]c2ccccc12` it is 28.2 µM (active). The result for `O=C(NC1CCS(=O)(=O)C1)c1cc2c(=O)n3ccccc3nc2n1Cc1ccccc1` (stereo not drawn) reads “inactive”; that for `O=c1nc2ccc(Cl)cn2c2ccc(S(=O)(=O)N3CCOCC3)cc12`, “inactive”.

As to `COC(=O)C(=C/C(C)=C/c1cccnc1)C(=O)OC`, the Potency is 22.4 µM (active). For the compound `Cc1ccc(/C(=N/Nc2nc3ccccc3s2)C2=C(O)c3ccccc3C2=O)cc1`, the Potency entry was “inactive”. As for `Cc1c(O)ccc2c(CN3CCOCC3)cc(=O)oc12`, the Potency entry was “inactive”. The result for `CCN(CC)S(=O)(=O)c1cc([N+](=O)[O-])ccc1NNC(=O)Nc1ccc(Cl)c(Cl)c1` reads 39.8 µM (active). The entry for `C/C(=N\NC(=O)CC#N)c1cc2ccc(O)cc2oc1=O` is “inactive”; for `COc1cccc(CNC(=O)c2cc(S(=O)(=O)N3CCCC3)cn2C)c1` it is “inactive”. The result for `COCCN(CCOC)C(=O)c1cc2c(=O)n3ccccc3nc2s1` reads “inactive”. As to `CN1CCC[C@H]1CCNc1ccc2c(=O)c3ccccc3n(C)c2c1`, the Potency entry was “inactive”.

Take `COc1cccc(C(=O)Oc2c(Sc3ccc(C)cc3)c(C)nn2C(C)(C)C)c1OC`: the Potency was 20 µM (active). For the compound `Cc1ccc(C(=O)N2CCN(Cc3ccc4c(c3)OCO4)CC2)cc1S(=O)(=O)N1CCOCC1`, the Potency result was “inactive”.

Take `O=C(O)c1ccc(S(=O)(=O)N2CCC(NC(=O)C3CCCCC3)CC2)cc1`: the Potency result was “inactive”. The figure for `CCOc1ccccc1NC(=O)/C=C/C(N)=O` is 39.8 µM (active); for `Cn1c(Cl)cnc1C(O)(c1ccccc1)c1ccccc1` it is “inactive”; for `COc1ccc([N+](=O)[O-])c(OC)c1C(=O)NC(=O)Nc1c(F)cc(F)cc1F` it is “inactive”. As for `CC1CCCCC12NC(=O)N(CC(=O)OCc1cccc(F)c1)C2=O` (stereo not drawn), the Potency result is “inactive”.
